# Experimental data reported in ChEMBL document CHEMBL3988442, “University of Dundee, Small-Polar-MMV Screening Library” (2021).
# About 13,000 (27%) of roughly 48,000 compounds showed an effect of 50% or more. The list shows a part of the results.
# Tested on: Wolbachia pipientis
# Test: Anti-Wolbachia Cell-Based Screen
# Format: functional
# Set-up: scale not given: in the data most compounds retested in dose-response had high values
# Settings: 5 µM
row,Structure (SMILES),Percent Effect
1,Cn1c(Cn2ccnc2)nnc1C1CCCN(c2ncccn2)C1 (stereo unspecified),5.27%
2,CCOCCC(=O)NCC(C)c1ccsc1 (stereo unspecified),1.929%
3,Cc1cc(C)c2cc(CNCc3ccccc3)c3nn(C)c(=O)n3c2c1,-7.626%
4,Fc1cccc(-n2cccn2)c1NCc1nnc(C2CC2)o1,-10.01%
5,CCN(Cc1ccncc1)C1CCCN(C/C=C/c2ccc(F)cc2)C1 (stereo unspecified),3.422%
6,O=C(NCC1CC1)c1cc(Br)cnc1N1CCCCC1,74.44%
7,CNC(=O)N1CCC2(CC1)c1ncc(C)n1CCN2C.O=C(O)C(F)(F)F.O=C(O)C(F)(F)F,93.19%
8,O=C(NCc1nnc2n1CCC2)N(Cc1ccco1)C1CC1,0.3443%
9,CNC(=O)N1CCC2(CC1)CN(C)c1ccc(F)cc12,-1.265%
10,Cc1nc2c(c(C)c1CC(=O)NCc1cccs1)c(=O)[nH]n2C,165.2%
11,CN(CC(=O)NC(C)(C#N)C1CC1)Cc1nnc(C2CC2)n1C (stereo unspecified),-18.04%
12,Cc1cnc(CN(C)C2CCN(CCn3cc(C#N)cn3)C2)o1 (stereo unspecified),2.575%
13,N[C@@H]1CC[C@H](C(=O)NCc2ccc3nonc3c2)C1,-14.66%
14,CCN1CC2(CCN(C(=O)C3CSC(C)(C)C(=O)N3)CC2)CC1=O (stereo unspecified),-12.94%
15,CC1c2ncc(Cn3cncn3)n2CCN1C(=O)Cc1cccs1 (stereo unspecified),-8.694%
16,Nc1nc(CN2CCOC(Cn3cccn3)C2)nc2ccccc12 (stereo unspecified),54.57%
17,CNC(=O)COc1ccccc1CNC1CCc2nc(C)nn2C1 (stereo unspecified),-0.6489%
18,Cc1cccc(CN2CCc3c(COCC(=O)N(C)C)nn(C)c3C2)n1.O=C(O)C(F)(F)F.O=C(O)C(F)(F)F,1.951%
19,CCSCCNC(=O)C(c1cccc(C)c1)N(C)C (stereo unspecified),-29.39%
20,Cc1nc(C)n(C2CCCN(C(=O)c3sccc3C3CC3)C2)n1 (stereo unspecified),-8.521%
21,O=C1CCC(=O)N1CCN1CCOC(c2ccsc2)C1 (stereo unspecified),-5.454%
22,CCc1n[nH]c(C2CN(C(=O)c3ccc(NC4CC4)nc3)CCO2)n1 (stereo unspecified),134.6%
23,Cc1nc(N(C)CCN(C)C)c2cnn(C)c2n1,-4.82%
24,COCc1cc(O)nc(C2CCCN(Cc3cc(OC)ccc3F)C2)n1 (stereo unspecified),-12.81%

row,Structure (SMILES),Percent Effect
1,Cc1cc(C)n(C2CCCN(C(=O)C3=NN(C)C(=O)CC3)C2)n1 (stereo unspecified),-1.412%
2,c1csc(-c2nc(CN3CCn4c(nnc4C4CC4)C3)co2)c1,-3.067%
3,CCc1cc(O)nc(C2CCCN(Cc3ccncc3)C2)n1 (stereo unspecified),119.5%
4,Cc1nc(C(=O)N2CCC(Nc3cccnn3)CC2)cs1,-1.209%
5,NS(=O)(=O)N1CCc2ccc(NC(=O)Cc3ccccc3F)cc21,-18.89%
6,CCn1nc(CC(C)C)cc1C(=O)N1CCCC(C#N)C1 (stereo unspecified),-3.007%
7,COc1cc(Cl)c(NC(=O)NCCn2cccc2)cc1OC,-6.144%
8,COc1cccc(OCC(=O)N2CCC3(CC2)[C@H](O)C[C@@H]3OC)c1,6.956%
9,CCN1CCC(CC(=O)N(C)CC(=O)c2ccc(O)cc2)CC1,-2.698%
10,CN(Cc1nc2ccccc2[nH]1)C(=O)C(C)(C)n1cc(Cl)cn1,2.79%
11,CC(C)(C)OC(=O)NCCC(=O)NCC(O)c1cccc(F)c1 (stereo unspecified),-4.021%
12,O=C(CN1CCCC(Cn2cncn2)C1)NCc1ccco1 (stereo unspecified),1.739%
13,O=C(NCC1CCOC1)Nc1ccc(OCC(F)(F)F)nc1 (stereo unspecified),-13.99%
14,N#Cc1nccnc1N1CCC(CSc2ccccc2)C1 (stereo unspecified),-2.144%
15,CNC(=O)N1CCC2(CC1)CN(C(C)C)Cc1cc(F)ccc12.Cl,-6.692%
16,CC(C)(C)OC(=O)N1CSC[C@@H]1C(=O)NCc1ccsc1,-2.991%
17,c1ccc2[nH]c(C3CCN(Cc4noc(C5CC5)n4)CC3)cc2c1,-4.924%
18,O=C(COC1CCCCC1)Nc1ccn(Cc2ccccn2)n1,-1.457%
19,Cc1ccc(S(=O)(=O)N2CCN(CCC(N)=O)CC2)s1,97.05%
20,CCNC(=O)N1CCC(OC)c2ccccc2N(CC(=O)NC)C(=O)C1 (stereo unspecified),67.66%
21,CCN(CCC(=O)NC1CC1)Cc1ccc(Cl)s1,-9.828%
22,Fc1ccc(-c2ccc(CNC3CCc4ncnn4C3)o2)cc1 (stereo unspecified),-0.7899%
23,CN(Cc1cccnc1)C[C@@H]1OC[C@H]2CN(C(=O)C3CC3)CC[C@H]21.O=C(O)C(F)(F)F.O=C(O)C(F)(F)F,-11.76%
24,Cc1csc(CNC(=O)N(C)Cc2ccc3c(c2)OCO3)n1,-4.172%

row,Structure (SMILES),Percent Effect
1,Cc1ccc(=O)n(CC2(O)CCN(Cc3cccs3)CC2)n1,102.3%
2,COc1ccc(CN(Cc2cncn2C)CC2CCCO2)c(OC)c1.O=C(O)CC(O)(CC(=O)O)C(=O)O (stereo unspecified),-9.808%
3,CCCc1cc(N2CCCC2Cn2nc(C)cc2C)n2ncnc2n1 (stereo unspecified),-3.923%
4,CCC(=O)N1CC[C@H]2[C@H](C[C@@H](CN3CCCC3)N2c2nccs2)C1.O=C(O)C(F)(F)F.O=C(O)C(F)(F)F,104%
5,CCc1cnc(CN(C)C2CCN(CCS(C)(=O)=O)C2)o1 (stereo unspecified),-2.122%
6,CCc1ccsc1C(=O)N(C)CCc1ccncc1,33.97%
7,Cn1ccnc1CN1CCC2(CC1)CCN(c1cncnc1)C2=O.O=C(O)C(F)(F)F,-20.08%
8,Oc1cccc(CNCC2CCCO2)c1 (stereo unspecified),10.1%
9,Cc1ccccc1OC1CCN(S(=O)(=O)c2c(C)n[nH]c2C)CC1,120.4%
10,CCCNC(=O)COc1cc(C)c2c(C)nn(-c3ccccc3)c2n1,102.4%
11,Cc1ccccc1N1CCCN(C(=O)CCCS(N)(=O)=O)CC1,-5.383%
12,CCc1ccc2occ(CC(=O)N3CCC4(CCCN(C)C4=O)C3)c2c1 (stereo unspecified),-37.19%
13,Cc1nc(C2CCN(C[C@H](C)CO)CC2)cc(N2CCOCC2)n1,2.667%
14,Cc1cccc(CN2CCN(C(=O)c3cc(C4CC4)[nH]n3)CC2)c1,106.2%
15,Cc1nccn1-c1ccc(=O)n(CCNC(=O)c2cccs2)n1,125.6%
16,CC(C)Cc1noc(CN2CCOC(Cn3cncn3)C2)n1 (stereo unspecified),-1.295%
17,c1ccc(-c2nnc(CN3CCCC3Cn3cncn3)o2)cc1 (stereo unspecified),126.9%
18,O=C1NCCN1C1CCN(Cc2nc(-c3ccccc3)no2)CC1,96.78%
19,O=C1C(Sc2nc(=O)ccn2C2CC2)CCN1c1ccccc1 (stereo unspecified),-7.516%
20,Cc1cc(N(C)C)nc(C2(C)CCCN2CC(N)=O)n1 (stereo unspecified),87.15%
21,Cc1cc(N2CCCC(O)(CN(C)C)CC2)nc(-c2ccccc2)n1 (stereo unspecified),2.269%
22,Cc1noc(C(C)C)c1C(=O)NCC(c1cccc(F)c1)N(C)C (stereo unspecified),-3.913%
23,O=C(NCCc1cccs1)[C@H]1CO[C@H]2CCN(CC3CC3)C[C@H]2C1.O=C(O)C(F)(F)F,100.3%
